In PubChem BioAssay AID1159580 (chemical genetic matrix, 2015):
Where “and” joins values, the source holds several entries; their conditions need not be identical. Equal values may be shown once. The campaign covered roughly 5,500 compounds. About 2,000 (36%) were called active. Another 18% or so got no clear call; they are omitted. Cut-off read from the data, not from the text of the source: active = normalized growth mostly below about 0.91 (no sharp cut-off); inconclusive = no clear call, values can overlap the other calls; inactive = mostly above about 0.92. Some of the results follow.

Assay: chemical genetic growth profiling, strain panel (AID 1159580);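 note: tested at 20 µM; growth read once vehicle control cultures reached saturation at 30 °C; 1 = growth at the plate median or of vehicle wells; lower values mean less growth of the strain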
Conditions: S. cerevisiae deletion strains, growth OD

Measured: normalized growth

COc1ccc2c(=O)c(-c3cc4c(cc3OC)OCO4)coc2c1
inactive: locus YAL021C, strain ccr4, active compounds read low 1 | locus YAL026C, strain drs2, active compounds read low 1.01 | locus YAL030W, strain snc1, active compounds read low 1 | locus YBL061C, strain skt5, active compounds read low 1.01 | locus YBR009C, strain hhf1, active compounds read low 1 | locus YBR021W, strain FUR4, active compounds read low 0.907 | locus YBR023C, strain chs3, active compounds read low 1.01 | locus YBR171W, strain sec66, active compounds read low 1.01 | locus YBR229C, strain ROT2, active compounds read low 1 | locus YBR231C, strain swc5, active compounds read low 1.01 | locus YBR279W, strain paf1, active compounds read low 1.02 | locus YCL011C, strain gbp2, active compounds read low 1.01 | locus YCL016C, strain dcc1, active compounds read low 1.01 | locus YCL029C, strain bik1, active compounds read low 1 | locus YCL061C, strain MRC1, active compounds read low 1.01 | locus YCL069W, strain vba3, active compounds read low 1 | locus YCR088W, strain abp1, active compounds read low 1.01 | locus YDL005C, strain med2, active compounds read low 1.01 | locus YDL035C, strain GPR1, active compounds read low 1 | locus YDL040C, strain nat1, active compounds read low 1.01 | locus YDL074C, strain BRE1, active compounds read low 1.04 | locus YDL101C, strain DUN1, active compounds read low 1.05 | locus YDL185W, strain tfp1, active compounds read low 1.02 | locus YDL192W, strain arf1, active compounds read low 1.01 | locus YDR001C, strain nth1, active compounds read low 1.01 | locus YDR069C, strain doa4, active compounds read low 1.02 | locus YDR101C, strain arx1, active compounds read low 0.997 | locus YDR137W, strain rgp1, active compounds read low 0.971 | locus YDR159W, strain sac3, active compounds read low 1.03 | locus YDR162C, strain NBP2, active compounds read low 1.03 | locus YDR195W, strain ref2 1.03 | locus YDR297W, strain sur2, active compounds read low 1.01 | locus YDR318W, strain mcm21, active compounds read low 1 | locus YDR334W, strain swr1, active compounds read low 1.03 | locus YDR335W, strain msn5, active compounds read low 1.01 | locus YDR388W, active compounds read low 0.997 | locus YDR392W, strain spt3, active compounds read low 1.02 | locus YDR502C, strain sam2, active compounds read low 1.02 | locus YEL003W, strain gim4, active compounds read low 1.01 | locus YEL037C, strain rad23, active compounds read low 1.01 | locus YEL061C, strain CIN8 (second series), active compounds read low 1.01 | locus YER015W, strain faa2, active compounds read low 1.01 | locus YER016W, strain bim1, active compounds read low 1.01 | locus YER110C, active compounds read low 1.01 | locus YER111C, strain swi4, active compounds read low 1.01 | locus YER155C, strain BEM2 (second series), active compounds read low 1 | locus YER155C, strain BEM2, active compounds read low 1 | locus YER167W, strain BCK2, active compounds read low 1.02 | locus YFR010W, strain ubp6, active compounds read low 1.02 | locus YGL078C, strain dbp3, active compounds read low 1 | locus YGL086W, strain mad1, active compounds read low 0.993 | locus YGL167C, strain pmr1, active compounds read low 1.01 | locus YGL173C, strain kem1, active compounds read low 1 | locus YGL227W, strain vid30, active compounds read low 1.01 | locus YGL240W, strain doc1, active compounds read low 1 | locus YGL248W, strain PDE1, active compounds read low 1.02 | locus YGL253W, strain hxk2, active compounds read low 1.01 | locus YGR135W, strain pre9, active compounds read low 1 | locus YGR252W, strain gcn5, active compounds read low 0.907 | locus YHR013C, strain ard1, active compounds read low 1.03 | locus YHR027C, strain rpn1, active compounds read low 1.02 | locus YHR030C, strain SLT2, active compounds read low 0.98 | locus YHR079C, strain IRE1 (second series), active compounds read low 1.03 | locus YHR079C, strain IRE1, active compounds read low 0.982 | locus YHR094C, strain hxt1, active compounds read low 1.02 | locus YHR129C, strain ARP1, active compounds read low 1.03 | locus YHR142W, strain chs7, active compounds read low 0.987 | locus YHR200W, strain rpn10, active compounds read low 1.03 | locus YIL066C, strain RNR3, active compounds read low 1.02 | locus YIL073C, strain SPO22, active compounds read low 1.07 | locus YIL125W, strain kgd1, active compounds read low 1 | locus YIR030C, strain dcg1, active compounds read low 1.02 | locus YJL092W, strain hpr5, active compounds read low 1.02 | locus YJL095W, strain BCK1 (second series), active compounds read low 1.01 | locus YJL095W, strain BCK1, active compounds read low 1.01 and 0.987 | locus YJL115W, strain asf1, active compounds read low 1.02 | locus YJL129C, strain trk1, active compounds read low 0.996 | locus YJL134W, strain LCB3, active compounds read low 1.02 | locus YJL154C, strain vps35, active compounds read low 1 | locus YJL164C, strain tpk1, active compounds read low 1.02 | locus YJL166W, strain qcr8, active compounds read low 1 | locus YJL168C, strain set2, active compounds read low 1.02 | locus YJL187C, strain SWE1 (second series), active compounds read low 1.03 | locus YJL187C, strain SWE1, active compounds read low 1 | locus YJR066W, strain TOR1, active compounds read low 0.927 | locus YKL009W, strain mrt4, active compounds read low 0.952 | locus YKL068W, active compounds read low 1.03 | locus YKL085W, strain MDH1 (second series), active compounds read low 1.02 | locus YKL085W, strain MDH1, active compounds read low 1.02 | locus YKL160W, strain elf1, active compounds read low 1.01 | locus YKL190W, strain CNB1, active compounds read low 1.04 | locus YKR001C, strain vps1, active compounds read low 1.01 | locus YKR026C, strain gcn3, active compounds read low 1.01 | locus YKR091W, strain srl3, active compounds read low 1.01 | locus YLL001W, strain dnm1, active compounds read low 1.01 | locus YLL026W, active compounds read low 1.01 | locus YLL041C, strain sdh2, active compounds read low 1.01 | locus YLR027C, strain aat2, active compounds read low 1 | locus YLR039C, strain RIC1, active compounds read low 1.13 | locus YLR058C, strain SHM2, active compounds read low 1.02 | locus YLR102C, strain apc9, active compounds read low 1.01 | locus YLR113W, strain HOG1, active compounds read low 1.01 | locus YLR221C, strain rsa3, active compounds read low 1 | locus YLR258W, strain gsy2, active compounds read low 1 | locus YLR262C, strain YPT6 (second series), active compounds read low 1.01 | locus YLR262C, strain YPT6, active compounds read low 1.06 | locus YLR268W, strain sec22, active compounds read low 0.972 | locus YLR320W, strain mms22, active compounds read low 1.02 | locus YLR330W, strain CHS5, active compounds read low 1.02 | locus YLR342W, strain FKS1 (second series), active compounds read low 0.997 | locus YLR342W, strain FKS1, active compounds read low 1.01 | locus YLR357W, strain rsc2, active compounds read low 1.1 | locus YLR370C, strain arc18, active compounds read low 1.01 | locus YLR371W, strain rom2, active compounds read low 1.04 | locus YLR384C, strain iki3, active compounds read low 0.998 | locus YLR418C, strain cdc73, active compounds read low 1.05 | locus YML016C, strain PPZ1, active compounds read low 1.02 | locus YML032C, strain rad52, active compounds read low 0.98 | locus YML120C, strain ndi1, active compounds read low 1.02 | locus YML124C, strain tub3, active compounds read low 1.03 | locus YMR058W, strain fet3, active compounds read low 1.02 | locus YMR078C, strain ctf18, active compounds read low 1.02 | locus YMR125W, strain sto1, active compounds read low 1.04 | locus YMR129W, active compounds read low 1.01 | locus YMR205C, strain PFK2, active compounds read low 1.01 | locus YMR223W, strain ubp8, active compounds read low 1.01 | locus YMR231W, strain pep5, active compounds read low 1.01 | locus YMR307W, strain GAS1, active compounds read low 0.979 | locus YNL067W, strain RPL9B, active compounds read low 1.03 | locus YNL071W, strain lat1, active compounds read low 1 | locus YNL153C, strain GIM3, active compounds read low 1.04 | locus YNL183C, strain NPR1, active compounds read low 0.944 | locus YNL209W, strain ssb2, active compounds read low 1.01 | locus YNL233W, strain BNI4, active compounds read low 1.03 | locus YNL248C, strain rpa49, active compounds read low 1.02 | locus YNL250W, strain rad50, active compounds read low 1.06 | locus YNL271C, strain bni1, active compounds read low 1.02 | locus YNL298W, strain CLA4, active compounds read low 0.969 | locus YNL307C, strain MCK1, active compounds read low 0.97 | locus YNL322C, strain KRE1 (second series), active compounds read low 1.01 | locus YNL322C, strain KRE1, active compounds read low 1.02 | locus YNR049C, strain mso1, active compounds read low 1.01 | locus YNR052C, strain pop2, active compounds read low 1.02 | locus YOL012C, strain htz1 1.12 | locus YOL147C, strain pex11, active compounds read low 1 | locus YOR001W, strain rrp6, active compounds read low 1 | locus YOR061W, strain CKA2, active compounds read low 1.02 | locus YOR069W, strain VPS5, active compounds read low 1.02 | locus YOR070C, strain gyp1, active compounds read low 1 | locus YOR080W, strain dia2, active compounds read low 1.01 | locus YOR083W, strain WHI5, active compounds read low 0.999 | locus YOR106W, strain vam3, active compounds read low 1 | locus YOR136W, strain idh2, active compounds read low 1.01 | locus YOR144C, strain elg1, active compounds read low 1.04 | locus YOR184W, strain ser1, active compounds read low 0.957 | locus YOR231W, strain MKK1, active compounds read low 0.993 | locus YOR265W, strain rbl2, active compounds read low 1.01 | locus YOR270C, strain vph1, active compounds read low 1.04 | locus YOR290C, strain snf2, active compounds read low 1.02 | locus YOR316C, strain cot1, active compounds read low 1.02 | locus YPL051W, strain arl3, active compounds read low 1 | locus YPL078C, strain atp4, active compounds read low 1.01 | locus YPL106C, strain sse1, active compounds read low 0.996 | locus YPL240C, strain hsp82, active compounds read low 0.995 | locus YPL241C, strain CIN2, active compounds read low 1.04 | locus YPL256C, strain CLN2, active compounds read low 0.963 | locus YPR119W, strain clb2, active compounds read low 1.02 | locus YPR141C, strain kar3, active compounds read low 1.03 | locus YPR163C, strain tif3, active compounds read low 0.992 | locus YPR167C, strain met16, active compounds read low 1.02 | strain wtn01, active compounds read low 1.01
